Hits are enriched below; roughly 2.8% of the tested compounds scored in any of these assays.
MITF TRPM1 inh = inhibitors of MITF-dependent TRPM1 promoter reporter, primary screen, cell-based, SK-MEL-5, single point, luciferase. SK-MEL-5 TRPM1 promoter luciferase, 24 h. inhibition, % at 12.5 µM. 0.83% of 330,000 active. AID 488899, 2010;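 active = mean inhibition across replicates of 60% or more, whatever share of single replicates reaches that level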
Beta2AR agonist = beta2AR agonists driving receptor internalization, primary screen, cell-based, FAP fluorogen, flow cytometry. Beta-2 adrenergic receptor (Homo sapiens), P07550. 0.43% of 340,000 active. response, % (concentration not given with the values). Am2.2-beta2AR cells;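 active = response above a set limit, near 3 SD of response in nonfluorescent compounds, cut at about 42% in these data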
Target sequence (P07550 whole entry, looked up): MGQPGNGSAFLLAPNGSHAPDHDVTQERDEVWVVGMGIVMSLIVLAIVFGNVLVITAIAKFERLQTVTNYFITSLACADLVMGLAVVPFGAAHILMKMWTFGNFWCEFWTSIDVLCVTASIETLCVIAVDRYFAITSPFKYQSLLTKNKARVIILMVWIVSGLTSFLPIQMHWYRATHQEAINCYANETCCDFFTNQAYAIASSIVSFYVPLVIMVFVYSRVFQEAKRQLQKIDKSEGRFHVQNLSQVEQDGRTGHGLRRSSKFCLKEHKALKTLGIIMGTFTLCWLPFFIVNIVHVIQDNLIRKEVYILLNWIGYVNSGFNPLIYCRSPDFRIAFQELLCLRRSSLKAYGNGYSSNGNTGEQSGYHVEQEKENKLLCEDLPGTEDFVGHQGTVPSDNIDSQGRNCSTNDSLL
Peg3 promoter = Peg3 promoter-driven luciferase inhibitors, primary screen, cell-based, HeLa, luciferase luminescence; HeLa PEG-Prom luciferase reporter, overnight; inhibition, % at 20 µM; 1.7% of 360,000 active; AID 588405, 2011;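 active = inhibition of at least 50% at 20 µM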
CF NFkB block = inhibitors of PAF-induced NF-kB signaling, primary screen, cell-based, GFP fluorescence, uHTS; KKLEB NF-kB-GFP reporter, GFP fluorescence overnight; inhibition, % at 5 µM; 0.86% of 360,000 active; AID 588850, 2011;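 active = at least 50% inhibition at 5 µM, scaled per plate between neutral and stimulator controls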;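 also: PAF is a Pseudomonas aeruginosa culture filtrate used as stimulus; plate controls were PAF-stimulated DMSO wells for no effect and unstimulated DMSO wells for full effect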
KKLEB tox = cytotoxicity in KKLEB CF airway cells, primary screen, cytotoxicity control for CF NF-kB inhibitor project, cell-based, uHTS, fluorescence assay plates | activity change (cytotoxicity), % at 5 µM | 0.36% of 360,000 active | KKLEB CF airway cells viability, ATPlite luminescence, overnight; hits give low values; cells stimulated with P. aeruginosa culture filtrate;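 active = corrected activity change at or below -50% at 5 µM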
HIF-2a inh = HIF-2a reporter inhibitors, primary screen, luminescence, 786-0 RCC cells. 786-0 RCC cells HIF-2a reporter, luciferase luminescence, overnight. inhibition, % at 18.8 µM. 0.72% of 360,000 active. AID 624352, 2012;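 active = inhibition of the luminescence signal of 40% or more relative to plate controls, in a single-dose primary screen at 18.75 µM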
Mdm2-MdmX confirm = retested Mdm2-MdmX interaction blockers, confirmation, cell-based, luminescence, single concentration, set 2. shares compounds with HIF-2a inh. SaOS-2 split-luciferase Mdm2/MdmX complementation. inhibition, % at 8 µM. 99% of 740 active;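 active = mean inhibition of the luminescence signal across two replicates at or above 26 percent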
HIF-2a conf = HIF-2a reporter inhibitor retest, confirmation, luminescence, 786-0 RCC cells; shares compounds with HIF-2a inh; HIF-2a luciferase reporter luminescence, overnight; inhibition, % at 18.8 µM; 56% of 1,800 active;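 active = mean inhibition across four replicates of at least 40 percent at the single tested concentration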
HIF-1a counter = HIF-1a luciferase reporter signal reduction – MiaPaCa-2 cells, single concentration, counter-screen for HIF-2a inhibitor project, confirmation | shares compounds with HIF-2a inh | MiaPaCa-2 HIF-1a luciferase reporter, desferoxamine, overnight | inhibition, % at 18.8 µM | 72% of 1,800 active;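 active = mean inhibition of the reporter signal across four replicates at the single tested dose of 50% or more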
Active calls of the source: *; / = not tested or not shown.

SMILES	MITF TRPM1 inh	Beta2AR agonist	Peg3 promoter	CF NFkB block	KKLEB tox	HIF-2a inh	HIF-2a conf	HIF-1a counter	others
COc1ccc(CCn2c(O)c(C=NCCCN(C)C)c(=O)[nH]c2=O)cc1OC	-11	0	1	13	-1	12	/	/
C[CH2][Hg][S]c1ccccc1C(=O)O	95*	35	94*	86*	-89*	97*	/	/	Mdm2-MdmX confirm=102*
Cc1ccccc1C(=O)N1Cc2cnnn2-c2ccccc2C1C#N (configuration not stated)	-7	-1	-15	-8	14	2	/	/
C[C@@H]1C(=O)O[C@H]2[C@H](O)[C@]34[C@@H]5OC(=O)[C@]3(OC3OC(=O)[C@H](O)C34[C@H](C(C)(C)C)[C@@H]5O)[C@@]12O (some centres not stated)	8	9	1	-1	2	-2	/	/
COC(=O)C12OCC34C(CC5C(C)=C(O)C(=O)CC5(C)C3C(O)C1O)OC(=O)C(OC(=O)/C=C(\C)C(C)C)C24 (configuration not stated)	85*	-9	103*	96*	-52*	75*	69*	106*
Oc1ccc(-[n+]2c(-c3ccccc3)cc(-c3ccccc3)cc2-c2ccccc2)cc1	84*	22	86*	40	-15	-22	/	/	Mdm2-MdmX confirm=102*
COc1cc(/C=C(/C)[N+](=O)[O-])ccc1OCc1ccccc1Cl	91*	48*	105*	85*	-66*	94*	/	/	Mdm2-MdmX confirm=103*
CCOC(=O)CNC(=O)N1Cc2cc(-c3cccc(F)c3)ccc2-n2nncc2C1	/	/	-2	-21	-15	3	/	/
CCC(c1nnnn1-c1ccc(OC)cc1)N1CCC(n2c(=O)[nH]c3ccccc32)CC1 (configuration not stated)	/	/	23	-2	8	4	/	/
c1ccc(P(c2ccccn2)c2ccccn2)cc1	4	-3	13	-7	12	58*	2	-6
CCC(C)C1NC(=O)C(NC(=O)C(CC(C)C)N(C)C(=O)C2CCCN2C(=O)C(C)O)C(C)OC(=O)C(Cc2ccc(OC)cc2)N(C)C(=O)C2CCCN2C(=O)C(CC(C)C)NC(=O)[C@H](C)C(=O)[C@H](C(C)C)OC(=O)CC1O (some centres not stated)	105*	42*	100*	94*	-70*	83*	79*	100*
O=Cc1cn(Cc2cccc([N+](=O)[O-])c2)c2ccccc12	24	-7	101*	38	-40	46*	63*	-8
CC1=CC2OC3CC4OC(=O)C=CC=CC(=O)OCCC(C)C(O)C(=O)OCC2(CC1O)C4(C)C31CO1 (configuration not stated)	86*	3	101*	84*	-44	75*	72*	103*
Cc1cc(C)c(C)c(C(O)(C(=O)O)c2ccccc2)c1C (configuration not stated)	-3	3	-9	-10	-8	5	/	/
C[C@@H]1O[C@@H](O[C@@H]2C=C3CC[C@@H]4C(CC[C@]5(C)[C@@H](c6ccc(=O)oc6)CC[C@]45O)[C@@]3(C)CC2)[C@H](O)[C@H](O)[C@H]1O (some centres not stated)	83*	2	107*	89*	-76*	86*	46*	105*
